High-throughput results: PubChem BioAssay, National Center for Advancing Translational Sciences (NCATS)
ATXN2 expr inh – Primary qHTS for Inhibitors of ATXN expression | 0.72% of 360,000 active | Potency, µM (top dose mostly 57 µM), for inactives: top-dose activity change, negative = inhibition, usual class: inhibitors | HEK-293 ATXN2-luciferase reporter, luminescence, 24 h; note: % is set by controls: 0 for no effect and ±100 for the full control effect; nearly all actives have a fitted effect of over 55% in size
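qHTS (up to 57 uM final) was run with 24 h compound exposure of reporter cells at 37 °C. Each well was multiplexed: SteadyGlo luminescence measured ATXN2-luciferase expression after a fluorogenic Gly-Phe-AFC viability readout (25 uM final).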
HT1080 IDH1KD tx – qHTS for induction of synthetic lethality in tumor cells producing 2HG: qHTS for the HT-1080-IDH1KD cell line; HT-1080 IDH1 knockdown viability, ATP luminescence, 48 h; Potency, µM (doses to about 46.1 µM), for the others: at the highest dose activity, negative = toxicity, hits mostly cytotoxic; 2% of 360,000 active; AID 686971, 2013;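 note: 0% = DMSO wells and -100% = cell-free medium wells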
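% activity derives from luminescence (CellTiter-Glo), normalised to DMSO and no-cell wells. HT-1080-IDH1KD cells, 750/well, had 48 h compound exposure at 37 °C.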
HT1080-NT tox – qHTS for induction of synthetic lethality in tumor cells producing 2HG: qHTS for the HT-1080-NT fibrosarcoma cell line; HT-1080-NT fibrosarcoma viability, CellTiter-Glo ATP luminescence, 48 h; Potency, µM (series often up to 46.1 µM), for inactives: at the top dose activity, negative = less viability, usual class: cytotoxic; 1.6% of 360,000 active; AID 686970, 2013;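 note: NT is the 2HG producing partner of a matched IDH1 knockdown line; 0% = DMSO-treated cells and -100% = media-only wells without cells; nearly all actives have a fitted effect of over 55% in size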
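Viability by CellTiter-Glo luminescence after 48 h compound exposure at 37C of HT-1080-NT cells (750/well, RPMI, 5% FBS). % activity scaled between DMSO wells and medium-only wells, then curve-fitted and categorized by curve class.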
TGFb SMAD3 inh – qHTS for Inhibitors of TGF-b; HepG2 CAGA-GFP TGF-b/SMAD3 reporter, GFP fluorescence, 18 h; TGF-beta stimulated, 500 pg/mL final; Potency, µM (highest dose often 46.1 µM), for inactives: at the top dose activity, negative = inhibition, actives largely listed as inhibitors; 1.2% of 410,000 active; note: % is set by controls: 0 for no effect and ±100 for the full control effect; nearly all actives have a fitted effect of over 65% in size
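Read-out: total well GFP (ex488/em500-530) summed from mean per-cell fluorescence. Cells: HEPG2 CAGA-GFP, 1% FBS DMEM, 18 h at 37 degrees C with 500 pg/mL final TGF-beta. Unstimulated wells served as the full-inhibition control; stimulated DMSO wells = 0%.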
HepG2 viability – qHTS for Inhibitors of TGF-b: Cytotox Counterscreen; 0.76% of 410,000 active; Potency, µM (doses to about 46.1 µM), for the others: top-dose activity change, negative = cytotoxicity, actives largely listed as cytotoxic; HepG2 CAGA-GFP viability, ATP luminescence, 18 h
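CellTiter-Glo luminescence gave cytotoxicity after 18 hours at 37 degrees C. The cells were HepG2 CAGA-GFP in 1% FBS DMEM, stimulated with 500 pg/mL TGF-beta after compound addition. %Activity was normalised to no-cell wells (complete cell-killing) and DMSO (no toxicity), and curves were fitted and classified.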
S2 tox – Viability Counterscreen for Primary qHTS for Inhibitors of ATXN expression | S2 cells (HEK-293 line with an ATXN2-luciferase reporter) viability, CellTiter-Fluor protease fluorescence, 24 h | Potency, µM (series often up to 56.7 µM), hits mostly cytotoxic | 0.49% of 400,000 active | AID 651635, 2014; note: nearly all actives have a fitted effect of over 40% in size
Starred values were filed as active, the others as inactive; i = inactive; ? = inconclusive; · = no result shown. An excerpt weighted towards active compounds, which were near 3.8% of everything screened. Calls come from the whole dose curve; as a rule, active = well fitted curve in the direction sought with a large enough effect; inconclusive = small, poorly fitted or top-dose-only effect, or another doubt; inactive = no such curve, though single readings can be large; an effect the other way counts as inactive or inconclusive. Potency is the fitted concentration of half-maximal effect.

SMILES | ATXN2 expr inh | HT1080 IDH1KD tx | HT1080-NT tox | TGFb SMAD3 inh | HepG2 viability | S2 tox
C[C@H]1CN([C@@H](C)CO)S(=O)(=O)c2ccc(Br)cc2O[C@@H]1CN(C)Cc1cccc(F)c1 | -75% | -23% | ? | 18µM* | 13µM* | ·
CCOc1ccc(C2C(=O)N(C3CCCCC3)CC(=O)N2Cc2ccccc2OC)cc1OC (configuration not stated) | · | · | · | 3% | -4% | ·
C=CCNc1nc(NCCOC)c2sc(-c3ccccc3)cc2n1 | ? | ? | ? | ? | -43% | ?
Nc1ccc(C(=O)N/N=C/c2cn(Cc3cccc(F)c3)c3ccccc23)cc1 | -31% | -26% | -5% | 1.3µM* | -1% | i
Cc1cc(-n2c(C)cc(C(=O)CN3C(=O)C(=O)N(C)C3=O)c2C)no1 | · | -2% | 12% | 16% | -10% | i
OCCN(CCO)CC(O)COc1ccc(C23CC4CC(CC(C4)C2)C3)cc1 (configuration not stated) | ? | 4% | -7% | 18µM* | -88% | i
Cc1ccc(C(=O)C(c2ccccc2)N2Cc3ccccc3C2=N)cc1 (configuration not stated) | 0% | ? | ? | ? | -53% | 14µM*
Cc1ccccc1NC(=O)CSc1nc2ccc(NC(=O)COc3ccccc3F)cc2s1 | 18µM* | · | · | ? | -26% | ?
CCOc1ccc(-n2ccn3c(CC(C)CC(=O)O)nnc3c2=O)cc1 (configuration not stated) | 3% | · | · | 3% | 7% | i
O=C(Cn1cc(C(F)(F)F)ccc1=O)N/N=C/c1ccccc1O | 0% | 15µM* | ? | -24% | -47% | i
COc1cccc(Cn2c(C(C)n3c(-c4cnccn4)nc4ccccc43)nc3ccccc32)c1 (configuration not stated) | · | 15µM* | ? | · | · | ·
Fc1ccc(Nc2nc(SCc3cccc(F)c3)nc3ccccc23)cc1 | · | · | · | ? | 13µM* | ·
COc1ccc(C=CC(=O)c2cc(O)ccc2O)cc1 | 30% | 18µM* | 16µM* | -3% | -4% | i
COc1cc2cc(NC(C)=O)cc(NCc3ccccc3)c2cc1OC | 5% | 0% | 2% | -1% | -9% | i
Cc1cc2ncn(/N=C/c3ccc([N+](=O)[O-])o3)c2cc1C | ? | 7.9µM* | -6% | 2.5µM* | 13µM* | i
COC(=O)c1ccccc1-c1ccc(/C=N/Nc2nc(N3CCCC3)nc(N3CCCC3)n2)o1 | ? | ? | ? | 13µM* | -39% | ?
S=C1SCN(Cc2ccccc2)CN1Cc1ccccc1 | -18% | 8% | 9% | ? | -52% | i
CC(=O)n1cc(N(C(=O)CCl)c2ccc([N+](=O)[O-])cc2)c2ccccc21 | ? | ? | 23µM* | ? | 10µM* | 28µM*
COCCCN1CCN(C2Cc3ccccc3Sc3ccc(Cl)cc32)CC1 (configuration not stated) | ? | -11% | -2% | ? | -55% | ?
Cc1cc(Nc2ccc(C)c(C)c2)c2ccccc2n1 | ? | 16µM* | ? | ? | -16% | ?
O=C1NC(Cc2ccc(O)cc2)c2nc3ccc(Br)cc3c(=O)n2-c2cc3ccccc3cc21 (configuration not stated) | ? | 13µM* | 16µM* | 13µM* | -36% | ?
CC(=O)c1ccc(NC(=O)CSc2nc(-c3ccccc3C)nc3c2c(=O)n(C)c(=O)n3C)cc1 | 0% | · | · | 28% | 6% | i
N#CC1=C(N)Oc2c(ccc3ccccc23)C1c1ccsc1 (configuration not stated) | 43% | 5.8µM* | 13µM* | ? | -25% | ?
CN(C)C(=O)c1ccc(S(=O)(=O)c2ccc(NC(=O)[C@@](C)(O)C(F)(F)F)c(Cl)c2)cc1 | -18% | · | · | · | · | ·
Cc1ccc(OCCn2c(-c3ccc(Cl)cc3)nc3ccccc3c2=O)c(C)c1 | 4% | · | · | 10% | -19% | i
SMILES | ATXN2 expr inh | HT1080 IDH1KD tx | HT1080-NT tox | TGFb SMAD3 inh | HepG2 viability | S2 tox
Cc1c(-c2nc(N)nc(Nc3ccccc3F)n2)oc2ccccc12 | 107% | -2% | -2% | -8% | -35% | i
O=C(Nc1ccc2c(c1)OCCO2)C(=O)c1c[nH]c2ccccc12 | -41% | ? | 7.3µM* | -14% | -11% | ?
COc1cc(=O)n2c(c1C(=O)NCc1ccc3c(c1)OCO3)CCN(C(=O)c1ccc(C)cc1)CC2 | · | · | · | · | · | i
Cc1ccc(CNC(=O)CN(c2ccc(Cl)cc2Cl)S(=O)(=O)c2ccccc2)cc1 | 0% | · | · | ? | -21% | i
O=C1C=C(c2ccccc2)C(=O)N1Nc1ccccc1 | ? | ? | -5% | ? | -98% | ?
CCn1c(=O)cc(SCC(=O)NCCc2ccc(OC)cc2OC)c2ccccc21 | -11% | · | · | 0% | -10% | i
CCOC(=S)SCC(=O)Nc1nc(-c2ccc(Br)cc2)cs1 | ? | 6.5µM* | 7.3µM* | ? | -43% | ?
CO[C@H]1[C@H](NC(=O)c2ccco2)c2ccccc2C12CCN(Cc1cccn1-c1ccccn1)CC2 | · | · | · | · | · | i
COCCCNC(=O)c1sc2nc(C)c(C(=O)Nc3ccc(C)cc3C)c(-c3ccccc3Cl)c2c1N | -7% | · | · | 0% | -4% | i
COc1ccc2c(Sc3ccc(Cl)cc3)c(C(=O)N3CCC(C)CC3)[nH]c2c1 | ? | · | · | 11µM* | -95% | ?
O=C(Cn1cc(C(F)(F)F)ccc1=O)N/N=C/c1ccc(F)cc1 | -11% | -4% | -13% | 1% | -41% | i
N#C/C(=C\c1ccc(Cl)c([N+](=O)[O-])c1)c1ccccn1 | -37% | 10µM* | 15µM* | ? | -45% | i
O=[N+]([O-])/C=C\c1ccc(N2CCOCC2)cc1 | ? | 15µM* | 21µM* | ? | -64% | ?
CCn1c(O)c(N=NC(=S)NCC2CCCO2)c2ccccc21 (configuration not stated) | · | -12% | -18% | 10µM* | -67% | ·
